Assay results: PubChem BioAssay AID1159580 (chemical genetic matrix, 2015)
In all, about 5,500 compounds went through this assay and about 2,000 (36%) were called active. About 18% were inconclusive and are not listed. No stated cut-off is given here; in the data, active means normalized growth mostly below about 0.91 (no sharp cut-off); inconclusive means no clear call, values can overlap the other calls; inactive means mostly above about 0.92. This is one part of the list.

Experiment: chemical genetic growth profiling, strain panel (AID 1159580);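 further: tested at 20 µM; growth read once vehicle control cultures reached saturation at 30 °C; 1 = growth at the plate median or of vehicle wells; lower values mean less growth of the strain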
Settings: growth OD

Measured: normalized growth

O=C1NS(=O)(=O)c2ccccc21
inactive: S. cerevisiae deletion strains, locus YJR066W, strain TOR1, active compounds read low 0.939 | S. cerevisiae deletion strains, locus YKL009W, strain mrt4, active compounds read low 0.988 | S. cerevisiae deletion strains, locus YKL068W, active compounds read low 1 | S. cerevisiae deletion strains, locus YKL085W, strain MDH1 (second series), active compounds read low 0.994 | S. cerevisiae deletion strains, locus YKL085W, strain MDH1, active compounds read low 0.994 | S. cerevisiae deletion strains, locus YKL160W, strain elf1, active compounds read low 0.991 | S. cerevisiae deletion strains, locus YKL190W, strain CNB1, active compounds read low 1.01 | S. cerevisiae deletion strains, locus YKR001C, strain vps1, active compounds read low 0.996 | S. cerevisiae deletion strains, locus YKR026C, strain gcn3, active compounds read low 1.03 | S. cerevisiae deletion strains, locus YKR091W, strain srl3, active compounds read low 1.01 | S. cerevisiae deletion strains, locus YLL001W, strain dnm1, active compounds read low 0.986 | S. cerevisiae deletion strains, locus YLL026W, active compounds read low 1.02 | S. cerevisiae deletion strains, locus YLL041C, strain sdh2, active compounds read low 1.02 | S. cerevisiae deletion strains, locus YLR027C, strain aat2, active compounds read low 1.02 | S. cerevisiae deletion strains, locus YLR039C, strain RIC1, active compounds read low 1.01 | S. cerevisiae deletion strains, locus YLR058C, strain SHM2, active compounds read low 1.02 | S. cerevisiae deletion strains, locus YLR102C, strain apc9, active compounds read low 0.979 | S. cerevisiae deletion strains, locus YLR113W, strain HOG1, active compounds read low 0.978 | S. cerevisiae deletion strains, locus YLR221C, strain rsa3, active compounds read low 1.06 | S. cerevisiae deletion strains, locus YLR258W, strain gsy2, active compounds read low 1.03 | S. cerevisiae deletion strains, locus YLR262C, strain YPT6 (second series), active compounds read low 1.01 | S. cerevisiae deletion strains, locus YLR262C, strain YPT6, active compounds read low 1.02 | S. cerevisiae deletion strains, locus YLR268W, strain sec22, active compounds read low 0.978 | S. cerevisiae deletion strains, locus YLR320W, strain mms22, active compounds read low 1.06 | S. cerevisiae deletion strains, locus YLR330W, strain CHS5, active compounds read low 1 | S. cerevisiae deletion strains, locus YLR342W, strain FKS1 (second series), active compounds read low 0.968 | S. cerevisiae deletion strains, locus YLR342W, strain FKS1, active compounds read low 1.03 | S. cerevisiae deletion strains, locus YLR357W, strain rsc2, active compounds read low 1.01 | S. cerevisiae deletion strains, locus YLR370C, strain arc18, active compounds read low 1.02 | S. cerevisiae deletion strains, locus YLR371W, strain rom2, active compounds read low 0.983 | S. cerevisiae deletion strains, locus YLR384C, strain iki3, active compounds read low 1.04 | S. cerevisiae deletion strains, locus YLR418C, strain cdc73, active compounds read low 0.989 | S. cerevisiae deletion strains, locus YML016C, strain PPZ1, active compounds read low 1.01 | S. cerevisiae deletion strains, locus YML032C, strain rad52, active compounds read low 0.986 | S. cerevisiae deletion strains, locus YML120C, strain ndi1, active compounds read low 0.995 | S. cerevisiae deletion strains, locus YML124C, strain tub3, active compounds read low 0.999 | S. cerevisiae deletion strains, locus YMR058W, strain fet3, active compounds read low 1.03 | S. cerevisiae deletion strains, locus YMR078C, strain ctf18, active compounds read low 0.989 | S. cerevisiae deletion strains, locus YMR125W, strain sto1, active compounds read low 0.999 | S. cerevisiae deletion strains, locus YMR129W, active compounds read low 1.02 | S. cerevisiae deletion strains, locus YMR205C, strain PFK2, active compounds read low 1.03 | S. cerevisiae deletion strains, locus YMR223W, strain ubp8, active compounds read low 0.985 | S. cerevisiae deletion strains, locus YMR231W, strain pep5, active compounds read low 1.02 | S. cerevisiae deletion strains, locus YMR307W, strain GAS1, active compounds read low 0.935 | S. cerevisiae deletion strains, locus YNL067W, strain RPL9B, active compounds read low 1.01 | S. cerevisiae deletion strains, locus YNL071W, strain lat1, active compounds read low 1.01 | S. cerevisiae deletion strains, locus YNL153C, strain GIM3, active compounds read low 1.03 | S. cerevisiae deletion strains, locus YNL183C, strain NPR1, active compounds read low 0.931 | S. cerevisiae deletion strains, locus YNL209W, strain ssb2, active compounds read low 1 | S. cerevisiae deletion strains, locus YNL233W, strain BNI4, active compounds read low 1.02 | S. cerevisiae deletion strains, locus YNL248C, strain rpa49, active compounds read low 1.08 | S. cerevisiae deletion strains, locus YNL250W, strain rad50, active compounds read low 0.985 | S. cerevisiae deletion strains, locus YNL271C, strain bni1, active compounds read low 0.986 | S. cerevisiae deletion strains, locus YNL298W, strain CLA4, active compounds read low 0.987 | S. cerevisiae deletion strains, locus YNL307C, strain MCK1, active compounds read low 0.99 | S. cerevisiae deletion strains, locus YNL322C, strain KRE1 (second series), active compounds read low 1.02 | S. cerevisiae deletion strains, locus YNR049C, strain mso1, active compounds read low 1.02 | S. cerevisiae deletion strains, locus YNR052C, strain pop2, active compounds read low 0.981 | S. cerevisiae deletion strains, locus YOL006C, strain TOP1, active compounds read low 1.08 | S. cerevisiae deletion strains, locus YOL012C, strain htz1 1.16 | S. cerevisiae deletion strains, locus YOL147C, strain pex11, active compounds read low 0.992 | S. cerevisiae deletion strains, locus YOR001W, strain rrp6, active compounds read low 1.06 | S. cerevisiae deletion strains, locus YOR061W, strain CKA2, active compounds read low 1.02 | S. cerevisiae deletion strains, locus YOR069W, strain VPS5, active compounds read low 1.01 | S. cerevisiae deletion strains, locus YOR070C, strain gyp1, active compounds read low 1.02 | S. cerevisiae deletion strains, locus YOR080W, strain dia2, active compounds read low 1.03 | S. cerevisiae deletion strains, locus YOR083W, strain WHI5, active compounds read low 0.981 | S. cerevisiae deletion strains, locus YOR106W, strain vam3, active compounds read low 0.977 | S. cerevisiae deletion strains, locus YOR136W, strain idh2, active compounds read low 0.986 | S. cerevisiae deletion strains, locus YOR144C, strain elg1, active compounds read low 0.993 | S. cerevisiae deletion strains, locus YOR184W, strain ser1, active compounds read low 0.987 | S. cerevisiae deletion strains, locus YOR231W, strain MKK1, active compounds read low 0.985 | S. cerevisiae deletion strains, locus YOR265W, strain rbl2, active compounds read low 1.03 | S. cerevisiae deletion strains, locus YOR270C, strain vph1, active compounds read low 1.06 | S. cerevisiae deletion strains, locus YOR290C, strain snf2, active compounds read low 0.963 | S. cerevisiae deletion strains, locus YOR316C, strain cot1, active compounds read low 0.983 | S. cerevisiae deletion strains, locus YPL051W, strain arl3, active compounds read low 1.02 | S. cerevisiae deletion strains, locus YPL078C, strain atp4, active compounds read low 0.98 | S. cerevisiae deletion strains, locus YPL106C, strain sse1, active compounds read low 0.997 | S. cerevisiae deletion strains, locus YPL240C, strain hsp82, active compounds read low 1.01 | S. cerevisiae deletion strains, locus YPL241C, strain CIN2, active compounds read low 1 | S. cerevisiae deletion strains, locus YPL256C, strain CLN2, active compounds read low 0.979 | S. cerevisiae deletion strains, locus YPR119W, strain clb2, active compounds read low 0.982 | S. cerevisiae deletion strains, locus YPR141C, strain kar3, active compounds read low 0.982 | S. cerevisiae deletion strains, locus YPR163C, strain tif3, active compounds read low 0.986 | S. cerevisiae deletion strains, locus YPR167C, strain met16, active compounds read low 0.984 | S. cerevisiae deletion strains, strain wtn01, active compounds read low 0.974 | S. cerevisiae strains, strain wild type, active compounds read low 1.01
